Laboratory results reported in PubChem BioAssay (NCATS).
Records with an inconclusive call do not appear. Active and inactive are the calls of the source. Calls follow the shape of the dose curve; as a rule, active = well fitted curve in the direction sought with a large enough effect; inconclusive = small, poorly fitted or top-dose-only effect, or another doubt; inactive = no such curve, though single readings can be large; an effect the other way counts as inactive or inconclusive. Where a SMILES comes first, the peptide text is derived from it.

Key:
[1] = target: Glutathione peroxidase 1 (Homo sapiens) (UniProt P07203); experiment: Primary qHTS Assay for Inhibitors of Recombinant Selenoprotein Glutathione Peroxidase 1 (GPX1) (AID 1845191); also: nearly all actives have a fitted effect of over 65% in size; as to activity, negative = inhibition: % is scaled to controls: 0 for no effect and ±100 for the full control effect
In short: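 GPX1 10 nM, GR 100 nM, GSH 1 mM, NADPH 0.5 mM, CHP 0.5 mM (final). 30-min cpd preincubation, RT. Ex340/Em450 read t=0, t=15 min.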

[2] = target: Phospholipid hydroperoxide glutathione peroxidase GPX4 (Homo sapiens) (UniProt P36969); experiment: Primary qHTS Assay for Inhibitors of Recombinant Selenoprotein Glutathione Peroxidase 4 (GPX4) (AID 1845192); also: nearly all actives have a fitted effect of over 65% in size; as to activity change, negative = inhibition: series mostly up to about 50 µM; % is scaled to controls: 0 for no effect and ±100 for the full control effect
In short: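 qHTS, GR-coupled: GPX4 200 nM + cpd 30 min RT → GSH 1 mM, NADPH 0.5 mM, GR 100 nM → CHP 0.5 mM start; fluor 340/450 at t0 and t15 min; no-enzyme wells as control.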

[3] = target: Luciferin 4-monooxygenase (Photinus pyralis) (UniProt P08659); experiment: Primary firefly luciferase (FLuc) qHTS assay for identification of artifact compounds. (AID 1845220); also: nearly all actives have a fitted effect of over 60% in size;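 as to activity change, negative = inhibition: series mostly up to about 54 µM; plate controls were DMSO vehicle for no effect and no enzyme for full effect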
In short: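 Reaction readout was CCD-imaged luminescence, taken 5 min after adding 10 nM purified firefly enzyme to compound-treated wells holding 10 uM luciferin and ATP in pH 7.6 buffer.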

[4] = Primary fluorescence-based thiol-reactive (MSTI) qHTS assay for identification of artifact compounds. (AID 1845221); also: nearly all actives have a fitted effect of over 65% in size; also: potency is read from the fitted curve at half-maximal effect;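 as to activity change, negative = thiol reactive: series mostly up to about 54 µM; thiol-reactive compounds lower the probe fluorescence signal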
In short: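 First, 4 uM MSTI in 2% DMSO/PBS pH 7.4 was dispensed; next, compounds were added; then plates sat 1 h at room temperature without light. Finally, emission at 598 nm was recorded.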

[5] = system: Nanoluciferase (engineered Oplophorus gracilirostris luciferase); experiment: Primary Nanoluciferase (NLuc) qHTS assay for identification of artifact compounds. (AID 1845222);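 also: NLuc secreted into diluted conditioned medium of S16 cells; series mostly up to about 54 µM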
In short: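 Concentration-response data were obtained by luminescence after 5 min with Nano-Glo substrate at 1:100. The enzyme was diluted S16 NLuc-expressing cell medium, preincubated with compound for 15 min at RT. Curves were fitted with a 4-parameter Hill model.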

[6] = Primary redox qHTS assay for identification of artifact compounds. (AID 1845223);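 also: 0% = DMSO and 100% = reference compound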
In short: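 Redox-cycling detection via DTT (250 uM final) oxidation coupled to Amplex Red (25 uM)/HRP (250 mU/mL) in HBSS. 15 min preincubation plus 30 min after DTT, room temperature. Ex/Em 525/598 nm; 4-parameter Hill fit against DMSO and 10 uM DA3003.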

Chain of Glutathione peroxidase 1 (Homo sapiens) (P07203 whole entry, looked up): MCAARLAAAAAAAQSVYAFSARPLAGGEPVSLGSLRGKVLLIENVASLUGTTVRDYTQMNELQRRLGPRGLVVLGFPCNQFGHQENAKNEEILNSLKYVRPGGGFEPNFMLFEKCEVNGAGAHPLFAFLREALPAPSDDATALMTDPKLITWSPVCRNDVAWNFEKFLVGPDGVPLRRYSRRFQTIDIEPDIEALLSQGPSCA
Chain of Phospholipid hydroperoxide glutathione peroxidase GPX4 (Homo sapiens) (P36969 whole entry, looked up): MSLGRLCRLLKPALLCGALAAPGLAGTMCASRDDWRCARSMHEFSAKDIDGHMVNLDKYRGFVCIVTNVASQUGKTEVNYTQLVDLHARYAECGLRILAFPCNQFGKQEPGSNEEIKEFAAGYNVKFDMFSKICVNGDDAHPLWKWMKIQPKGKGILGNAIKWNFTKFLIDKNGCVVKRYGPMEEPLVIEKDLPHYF

COc1cc(/C=C/C(=O)OCC2OC(OC3(CO)OC(CO)C(O)C3O)C(O)C(O)C2O)ccc1O (stereo unspecified)
inactive: Potency [1] | Potency [2] | Potency [3] | Potency [4] | Potency [5] | Potency [6]

COc1ccc(/C=C/C(=O)N2CCCC2)cc1
inactive: Potency [1] | Potency [2] | Potency [3] | Potency [4] | Potency [5] | Potency [6]

CC(=O)OC1CC2C(C)(C)C(=O)C=CC2(C)C2CC(=O)C3=C(CCC3C3=CC(O)OC3=O)C12C (stereo unspecified)
inactive: Potency [1] | Potency [2] | Potency [3] | Potency [4] | Potency [5] | Potency [6]

CC(C)(CC(=O)N1CCCC1)NCC(=O)N1C[C@@H](F)C[C@H]1C#N
inactive: Potency [1] | Potency [2] | Potency [3] | Potency [4] | Potency [5] | Potency [6]

Nc1ncnc2c1C(=O)N(c1ccc(C3CCC(CC(=O)O)CC3)cc1)CCO2 (stereo unspecified)
inactive: Potency [1] | Potency [2] | Potency [3] | Potency [4] | Potency [5] | Potency [6]

CC1(C)CC[C@]2(C(=O)O)CC[C@]3(C)C(=CCC4[C@@]5(C)C[C@H](O)[C@H](O[C@@H]6O[C@H](CO)[C@@H](O)[C@H](O)[C@H]6O)[C@@](C)(CO)C5[C@H](O)C[C@]43C)[C@@H]2C1 (stereo partly specified)
inactive: Potency [1] | Potency [2] | Potency [3] | Potency [4] | Potency [5] | Potency [6]

CC1=CCC[C@@H]2[C@](CCc3ccoc3)(C(=O)O)[C@H](C)CC[C@@]12C
inactive: Potency [1] | Potency [2] | Potency [3] | Potency [4] | Potency [5] | Potency [6]

C[C@@H]1O[C@@H](OC[C@H]2O[C@@H](OCc3ccccc3)[C@H](O)[C@@H](O)[C@@H]2O)[C@H](O)[C@H](O)[C@H]1O
inactive: Potency [1] | Potency [2] | Potency [3] | Potency [5] | Potency [6]
active: Potency [4] 5.19 µM

COc1ccc(C(=O)OC2C3C=COC(OC4OC(CO)C(O)C(O)C4O)C3C3(CO)OC23)cc1OC (stereo unspecified)
active: Potency [4] 4.12 µM
inactive: Potency [1] | Potency [2] | Potency [3] | Potency [5] | Potency [6]

COc1c2cc(c(O[C@@H]3O[C@H](CO)[C@@H](O)[C@H](O)[C@H]3O)c1OC)CCCCC(O)CCc1ccc(O)c-2c1 (stereo partly specified)
inactive: Potency [1] | Potency [2] | Potency [3] | Potency [5] | Potency [6]
active: Potency [4] 6.53 µM

Fc1ccc(-c2c3cccc(C(F)(F)F)c3nn2Cc2ccc(F)cc2Cl)cc1
inactive: Potency [1] | Potency [2] | Potency [3] | Potency [4] | Potency [5] | Potency [6]

CC(C)c1c(NC(=O)Nc2ccc(Cl)cc2)c(=O)n(-c2ccccc2)n1C
inactive: Potency [1] | Potency [2] | Potency [3] | Potency [4] | Potency [5] | Potency [6]

C/C=C(\C)C(=O)OC[C@H]1O[C@@H](O[C@H]2[C@@H](O[C@H]3O[C@H](COC(=O)/C(C)=C/C)[C@@H](O)[C@H](O)[C@H]3O[C@@H]3O[C@H](COC(=O)/C(C)=C/C)[C@@H](O)[C@H](OC(=O)/C(C)=C/C)[C@H]3O)O[C@H](COC(=O)/C(C)=C/C)[C@@H](O)[C@@H]2O)[C@H](O)[C@@H](O)[C@@H]1O
inactive: Potency [1] | Potency [2] | activity change, negative = inhibition [3] 3.11% [at 11.6 µM] | activity change, negative = thiol reactive [4] 8.85% [at 11.5 µM] | activity, negative = inhibition [5] 0.483% [at 11.6 µM] | redox activity (% of DA3003) [6] -2.39% [at 11.5 µM]

CC(=O)OC/C(=C/C(=O)O)CC[C@@H]1C(C)=CC(=O)[C@@H]2C(C)(C)CCC[C@@]12C
inactive: Potency [1] | Potency [2] | Potency [3] | Potency [4] | Potency [5] | Potency [6]

OC[C@@]1(O)CO[C@H](OC[C@H]2O[C@@H](OC(CCCCc3ccc(O)cc3)CCc3ccc(O)cc3)[C@H](O)[C@@H](O)[C@@H]2O)[C@@H]1O (stereo partly specified)
inactive: Potency [1] | Potency [2] | Potency [3] | Potency [4] | Potency [5] | Potency [6]

CC(C)C1NC(=O)CNC(=O)C2CCCN2C(=O)C(Cc2c[nH]c3ccccc23)NC(=O)CNC(=O)C(Cc2ccc(O)cc2)NC(=O)CNC1=O (stereo unspecified) (cyclo(GVGYGWP); configuration not given here)
inactive: Potency [1] | Potency [2] | Potency [3] | Potency [4] | Potency [5] | Potency [6]

O=C(NC1CCN(CC(F)(F)F)CC1)c1ccc(-c2cccc(F)c2)nc1
inactive: Potency [1] | Potency [2] | Potency [3] | Potency [4] | Potency [5] | Potency [6]

CC1CCC2(C(=O)OC3OC(CO)C(O)C(O)C3O)CCC3(C)C(=CCC4C5(C)CCC(O)C(C)(CO)C5CCC43C)C2C1(C)O (stereo unspecified)
inactive: Potency [1] | Potency [2] | Potency [3] | Potency [4] | Potency [5] | Potency [6]

C[C@@H](c1ccccc1)N(C(N)=NC#N)c1cccc2ncccc12
inactive: Potency [1] | Potency [2] | Potency [3] | Potency [4] | Potency [5] | Potency [6]

O=C(O)Cn1nnc(-c2ccc(CN(CCCCOc3ccc(CN4CCCC4)cc3)CCc3ccccc3)cc2)n1
inactive: Potency [1] | Potency [2] | Potency [3] | Potency [4] | Potency [5] | Potency [6]

C=C(C)[C@@H]1CC[C@]2(C(=O)O)CC[C@]3(C)C(CCC4[C@]5(C)C(CC[C@]43C)C(C)(C)[C@@H](O)[C@@H]5C(=O)O)C12 (stereo partly specified)
inactive: Potency [1] | Potency [2] | Potency [3] | Potency [4] | Potency [5] | Potency [6]
